Data from article PMC4336329 (PLoS ONE, 2015).
Screen size: about 310,000 compounds; about 14,000 (4.5%) showed an effect of 50% or more. The effect is printed as a negative number. Only a selection was taken, and strong results are over-represented in it overall.

What follows are molecules tested against human ether-à-go-go-related gene (hERG) potassium channel (human, UniProt Q12809) (assay: primary screen, population patch clamp on CHO cells stably expressing hERG; higher = less effect of the substance).
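Further: peak tail current of the secondary pulse compared with the same well before compound.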

Sequence of human ether-à-go-go-related gene (hERG) potassium channel (Q12809 whole entry, looked up): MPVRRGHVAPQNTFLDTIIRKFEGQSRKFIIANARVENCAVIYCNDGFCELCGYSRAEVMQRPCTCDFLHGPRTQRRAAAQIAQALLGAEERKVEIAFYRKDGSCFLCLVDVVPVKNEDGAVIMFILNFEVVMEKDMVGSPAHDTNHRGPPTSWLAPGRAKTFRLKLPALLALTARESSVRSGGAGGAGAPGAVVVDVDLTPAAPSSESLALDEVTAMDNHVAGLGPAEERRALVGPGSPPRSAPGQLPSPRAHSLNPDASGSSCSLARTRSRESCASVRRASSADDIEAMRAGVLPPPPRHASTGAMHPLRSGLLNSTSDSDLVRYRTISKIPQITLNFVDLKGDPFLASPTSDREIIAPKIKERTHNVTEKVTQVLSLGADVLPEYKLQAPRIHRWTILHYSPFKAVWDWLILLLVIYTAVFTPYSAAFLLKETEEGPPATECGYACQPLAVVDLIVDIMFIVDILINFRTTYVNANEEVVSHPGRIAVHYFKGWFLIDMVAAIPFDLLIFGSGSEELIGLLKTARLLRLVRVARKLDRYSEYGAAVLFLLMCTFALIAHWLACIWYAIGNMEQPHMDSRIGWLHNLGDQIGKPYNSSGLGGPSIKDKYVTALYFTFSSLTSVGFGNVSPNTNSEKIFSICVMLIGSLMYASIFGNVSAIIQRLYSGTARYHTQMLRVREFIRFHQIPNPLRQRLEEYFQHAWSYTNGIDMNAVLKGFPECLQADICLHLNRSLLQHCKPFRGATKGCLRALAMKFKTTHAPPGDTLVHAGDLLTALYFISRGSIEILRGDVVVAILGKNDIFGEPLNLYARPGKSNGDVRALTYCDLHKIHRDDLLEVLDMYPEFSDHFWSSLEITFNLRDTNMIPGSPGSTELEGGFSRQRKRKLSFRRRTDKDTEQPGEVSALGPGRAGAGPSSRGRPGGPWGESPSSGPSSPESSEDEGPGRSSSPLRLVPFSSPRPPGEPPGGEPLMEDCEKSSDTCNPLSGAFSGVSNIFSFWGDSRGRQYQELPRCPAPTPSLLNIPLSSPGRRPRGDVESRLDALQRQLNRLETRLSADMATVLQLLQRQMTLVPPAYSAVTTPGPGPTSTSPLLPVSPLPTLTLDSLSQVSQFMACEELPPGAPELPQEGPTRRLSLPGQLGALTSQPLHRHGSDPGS

Compound	hERG current change (%, negative = inhibition) at 10uM
Cc1ccc(Cn2c(SCC(=O)N/N=C/c3ccc(C)o3)nc3ccccc32)cc1	-61.1%
O=C(COC(=O)c1ccccc1F)NNC(=O)c1ccccc1	8.17%
N#Cc1cccnc1N1CCN(C(=O)c2cccs2)CC1	-1.7%
CCOC(=O)/C(C#N)=C1\CCCN1CC(N)=S	2.57%
COc1ccc(/C(O)=C2/C(=O)C(=O)N(CCN(C)C)C2c2cccnc2)cc1C (centres unmarked)	1.58%
CN1CCC(=O)N([C@H](CSc2ccc(Br)cc2)Cc2ccccc2)CC1	-64.8%
COC(=O)c1cccc(NC(=O)CSc2nnc(COc3ccccc3)n2C)c1	-7.84%
O=C(C1COc2ccccc2O1)N1CCN(c2ccccc2O)CC1 (centres unmarked)	-12.5%
Nc1c2c(nc3ccn(Cc4ccccc4)c(=O)c13)CCC2	-66%
Cc1onc(-c2c(F)cccc2Cl)c1C(=O)c1ccccc1O	-0.367%
Cc1ccc(C)c(-c2cc(C(=O)Nc3cccc(C(=O)O)c3)c3ccccc3n2)c1	20.3%
CC(C)NCCOCCSc1ccc(Cl)cc1.O=C(O)C(=O)O	-30.2%
O=C(O)C1CC(=O)N(CCc2ccccc2)C1 (centres unmarked)	6.79%
Cc1cc(=O)n2nc(N3CCCC(C(=O)NCc4ccc(Cl)cc4)C3)sc2n1 (centres unmarked)	-71.7%
COc1ccc(C(=O)C2CCCN(Cc3cnc(N4CCOCC4)s3)C2)c(OC)c1 (centres unmarked)	-46.9%
O=C(O)COCC(=O)N1CCCN(c2ccc(C(F)(F)F)cn2)CC1	14.3%
O=C(Nc1nc(-c2ccc(F)cc2)cs1)C1CCN(C(=O)c2ccc(F)cc2)CC1	-54.7%
CCC(=O)NC(c1ccc(OC)cc1)c1c(O)ccc2ccccc12 (centres unmarked)	3.82%
Cc1cc2oc(=O)cc(C)c2cc1NC(=O)CCC(=O)O	7.75%
CC(C)(C)OC(=O)N1CCC(c2c(C(=O)N3CCN(C(=O)c4ccco4)CC3)cnn2-c2cccc(Cl)c2)CC1	-65.6%
O=S(=O)(NCC(c1ccco1)N1CCN(c2ccccc2F)CC1)c1ccc(F)cc1 (centres unmarked)	-11.2%
CCn1cc(S(=O)(=O)NC(C)c2cc(OC)ccc2OC)cn1 (centres unmarked)	1.25%

Compound	hERG current change (%, negative = inhibition) at 10uM
Nc1nc(NCCCN2CCOCC2)nc(Nc2ccc(Cl)cc2)c1[N+](=O)[O-]	7.65%
COc1ccc(-c2noc3c2-c2nc(-c4ccc(Cl)cc4)sc2CC3)cc1	9.5%
CCc1cccc(CC)c1NC(=O)CN1C2CCCC1CC(NC(=O)Nc1cccc(OC)c1)C2 (centres unmarked)	-7.7%
COc1ccc(CCn2c(=S)[nH]c3ccc(N4CCOCC4)cc3c2=O)cc1OC	10.2%
Cn1nc(-c2ccccc2)c(-c2nc(-c3ccc(Cl)cc3)no2)c1Cl	6.65%
CN(CC(=O)Nc1ccc(Cl)c(C(F)(F)F)c1)C(=O)c1cn2ccccc2n1	-61.9%
CCN1CCCC1CNC(=O)c1ccc(N2CCOCC2)c(NS(=O)(=O)c2ccc(OC)cc2)c1 (centres unmarked)	-24.4%
CCN(c1ccccc1)S(=O)(=O)c1ccc(OCC(=O)N2CCCC2)cc1	-10.4%
Cn1cc([N+](=O)[O-])c(C(=O)N/N=C/c2cc3c(cc2Br)OCO3)n1	3.63%
O=c1cc(N2CCCCC2)c(-c2ccccc2)nn1Cc1cccc(Cl)c1	0.996%
CCOC(=O)COc1ccc(S(=O)(=O)N2CCN(c3ccc(OC)cc3)CC2)cc1	0.759%
O=C(CSC1CS(=O)(=O)c2cc([N+](=O)[O-])ccc21)NNC(=O)c1ccccc1 (centres unmarked)	-20.7%
CCCc1cc(Nc2ccccc2)n2ncnc2n1	2.69%
O=C1COc2ccc(S(=O)(=O)CCC(=O)NC3CCCCC3)cc2N1	11.8%
C=CCn1c(O)c(C(C)=NCc2cc(OC)cc(OC)c2)c(=O)[nH]c1=O	-37%
COc1ccc(CN2CCSCC2)cc1O	14.4%
CCn1cc(C(=O)NCc2ccco2)c(=O)c2cc(S(=O)(=O)N3CCc4ccccc4C3)ccc21	-15.3%
O=C(NCC1(N2CCOCC2)CCCCC1)c1cccc(S(=O)(=O)Nc2ccc(F)cc2)c1	-44.1%
O=C(COC(=O)c1c2c(nc3ccccc13)CCCC2)Nc1ccc2c(c1)OCO2	3.1%
Cc1nc2cc(F)ccc2n1C1CCN(C(=O)c2ccc(F)cc2F)CC1	-56.4%
O=C(Nc1cccc(C(F)(F)F)c1)C(Sc1cccc[n+]1[O-])c1ccccc1 (centres unmarked)	-42.7%
Cc1c(C(=O)NCCc2ccccc2)oc2ccc(S(=O)(=O)N3CCOCC3)cc12	-19.1%
